This is one part of a sample in which hits are shown more often than they occur.
Shiga inhibitor: blocks Shiga toxin action in Vero cells. Vero cells, Shiga toxin protein synthesis inhibition reporter. inhibition, % at 38.7 µM. actives 9.2% (n = 290,000). AID 2315; in the data active = inhibition mostly above about 28%, no sharp cut-off; inactive = mostly below about 43%
NS1 function inh: inhibitors of influenza NS1 protein function. Potency, µM (highest dose often 46.1 µM). actives 0.4% (n = 270,000). AID 2326; calls by dose curve; also: actives are rising curves; nearly all actives have a fitted effect of over 50% in size
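OD600 was taken as the measure of yeast growth restored by compound in an NS1-expressing S. cerevisiae strain. Cells had been washed out of glucose medium and diluted 1:100 into galactose -URA medium, pH 6.0.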
AmpC no deterg: inhibitors of E. coli AmpC beta-lactamase without detergent. P00811. AmpC nitrocefin hydrolysis, absorbance 480 nm, 0.0001% Triton. Potency, µM (highest dose often 57.1 µM), actives largely listed as inhibitors. actives 0.52% (n = 330,000). AID 485341; also: nearly all actives have a fitted effect of over 20% in size
Target sequence (P00811 whole entry, looked up): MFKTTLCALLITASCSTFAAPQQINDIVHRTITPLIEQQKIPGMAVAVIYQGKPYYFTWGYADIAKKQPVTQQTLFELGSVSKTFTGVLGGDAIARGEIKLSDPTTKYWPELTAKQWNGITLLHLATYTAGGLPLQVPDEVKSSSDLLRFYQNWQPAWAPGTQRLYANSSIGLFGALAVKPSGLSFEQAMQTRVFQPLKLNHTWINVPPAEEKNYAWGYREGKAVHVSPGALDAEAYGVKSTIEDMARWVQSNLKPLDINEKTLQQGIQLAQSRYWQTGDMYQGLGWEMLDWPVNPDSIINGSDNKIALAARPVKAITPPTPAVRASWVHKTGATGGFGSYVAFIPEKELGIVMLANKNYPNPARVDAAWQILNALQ
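AmpC (5.3 nM in the dispensed reagent) in 20 mM phosphate pH 7.0 with 0.01% (detergent screen) or 0.0001% Triton X-100 was preincubated with compounds for 15 min at room temperature. Nitrocefin was then added from an 800 uM solution, and hydrolysis was followed at 480 nm.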
AmpC inh detg: AmpC beta-lactamase inhibition with detergent present. Potency, µM (series often up to 114 µM), actives largely listed as inhibitors. AmpC hydrolysis of nitrocefin, absorbance 480 nm, 0.01% Triton. actives 0.041% (n = 370,000). P00811. AID 485294; also: nearly all actives have a fitted effect of over 25% in size
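20 mM phosphate pH 7.0 + 0.01% (detergent screen) or 0.0001% Triton X-100; 5.3 nM AmpC reagent; cpd preinc 15 min RT; nitrocefin (800 uM stock) to start; A480 q20 s × 4 min; Activity was normalised to no-enzyme and no-compound control wells.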
CHX counter: counter-screen hit for Shiga toxin inhibitors, cycloheximide | cell reporter, cycloheximide protein synthesis inhibition counterscreen | max response, % | actives 12% (n = 300,000) | AID 2314; in the data active = max response mostly above about 13%, no sharp cut-off; inactive = mostly below about 14%; also: read at 38.3 µM for the half of the compounds with a filed dose
Of the large screens only hits and unclear results are named; the others gave an inactive call. Unless noted, calls follow the shape of the dose curve; as a rule, active = well fitted curve in the direction sought with a large enough effect; inconclusive = small, poorly fitted or top-dose-only effect, or another doubt; inactive = no such curve, though single readings can be large; an effect the other way counts as inactive or inconclusive.

CCOC(=O)c1sc(NC(=O)c2ccc3ncsc3c2)nc1C	Shiga inhibitor 72.5, AmpC inh detg inconclusive, CHX counter 25.1
COc1cccc(C(=O)Nc2cc(C)on2)c1OC	Shiga inhibitor 75.9, CHX counter 49.4 (no result: NS1 function inh)
Cc1ccc(Cn2nc(C(=O)Nc3ccc(Br)cc3)cc2C)cc1	Shiga inhibitor 154, CHX counter 54
O=C(CCCOc1ccc(Cl)cc1Cl)Nc1ccncc1	CHX counter 14.8
O=C(CN1CCCCCC1)N/N=C/c1ccc2ccccc2c1	Shiga inhibitor 74, CHX counter 43
CCn1cc(C(=O)N(C)c2cc(C)ccc2C)c2cc(OC)c(OC)cc2c1=O	none (no result: Shiga inhibitor, NS1 function inh, AmpC no deterg, CHX counter)
C=C(C)C1CC=C(C)/C(=N\NC(=S)Nc2ccc(C)cc2)C1 (stereo not drawn)	Shiga inhibitor 54, CHX counter 23
CC(/C=C/c1ccco1)=N\NC(=O)c1cccnc1	none
COc1cccc(-c2nnc(NC(C)=O)o2)c1	none
CCOC(=O)c1cc(-c2ccc(OC)cc2OC)nn1-c1ccc(C(=O)O)cc1	CHX counter 21
CCc1ccc(N2CC(C(=O)Nc3cccc(C(=O)NC4CC4)c3)CC2=O)cc1 (stereo not drawn)	none (no result: Shiga inhibitor, NS1 function inh, CHX counter)
Cc1ncc(N=Nc2ccc(F)cc2)c(-c2ccc(Cl)cc2)n1	AmpC no deterg 0.4µM
COc1cccc(CNC(=O)c2c(C)nn(-c3cccc(C)c3)c2-n2cccc2)c1	none (no result: Shiga inhibitor, NS1 function inh, AmpC no deterg, CHX counter)
O=C1c2ccccc2C(=O)N1CCOc1cccc(Br)c1	Shiga inhibitor 52, CHX counter 28
O=S(=O)(NCc1ccccc1)c1ccc(NC(=S)NCc2ccco2)cc1	NS1 function inh inconclusive (no result: Shiga inhibitor)
C/C(CC(=O)Nc1ccc(N(C)C)cc1)=N\NC(=O)Cc1csc(N)n1	Shiga inhibitor 47.8, NS1 function inh inconclusive, CHX counter 19.5
COc1cccc(Nc2nc(-c3sc(NC(=O)CC(C)C)nc3C)cs2)c1	none
Cc1ccc(C2OC(=O)C=C2c2ccccc2)cc1 (stereo not drawn)	none (no result: Shiga inhibitor, NS1 function inh, CHX counter)
Cc1c(Cl)cccc1NC(=O)c1cc(-c2ccco2)on1	Shiga inhibitor 54, AmpC inh detg inconclusive
CCC(Oc1ccccc1)C(=O)Nc1ccc(-c2nnc(-c3ccco3)o2)cc1 (stereo not drawn)	Shiga inhibitor 88.7, AmpC no deterg inconclusive, CHX counter 36.3
CC(C)Oc1ccc(CC2CCC(=O)N(C)C2=O)cc1 (stereo not drawn)	none
CSc1ccc(/C=N/n2nnnc2N)cc1	CHX counter 27
COc1ccc2c(CC(=O)OCC(=O)N3CCc4ccccc43)coc2c1	AmpC inh detg inconclusive
Cc1ccc(C(C)C)c(OCC(=O)Nc2c(C(=O)c3ccccc3)oc3ccccc23)c1	none (no result: Shiga inhibitor, NS1 function inh, AmpC no deterg, CHX counter)
O=C(OCC(O)CO)c1ccccc1Nc1ccnc2cc(Cl)ccc12 (stereo not drawn)	AmpC inh detg inconclusive (no result: Shiga inhibitor, NS1 function inh, CHX counter)
Cn1cc(Br)c(C(=O)NC2CCCCCC2)n1	AmpC inh detg inconclusive, CHX counter 17.2
COc1ccc(/C=N/N=C/c2ccc(OC)c(OC)c2)cc1OC	none
CCOc1ccc(NC(=O)CN2C(=O)COc3ccc(S(=O)(=O)Nc4ccccc4)cc32)cc1	none (no result: Shiga inhibitor, NS1 function inh, AmpC no deterg, CHX counter)
COc1ccc(NC(=O)C(=O)NNC(=O)C(C)Oc2ccc(Cl)cc2Cl)cc1 (stereo not drawn)	AmpC no deterg 32µM (no result: NS1 function inh)
COc1ccc(C(=O)NC(C)C2CC3CCC2C3)cc1 (stereo not drawn)	AmpC inh detg inconclusive, CHX counter 10.9
CC1CCCN(c2ncnc3c2nnn3C)C1 (stereo not drawn)	none (no result: Shiga inhibitor, NS1 function inh, AmpC no deterg, CHX counter)
Cc1ccc(O)c(-c2cc(-c3ccc(F)cc3)no2)c1	Shiga inhibitor 121.7, CHX counter 37.2
CCOc1ccc(NC(=O)c2cc3c(=O)n4cccc(C)c4nc3s2)cc1	none (no result: Shiga inhibitor, NS1 function inh, AmpC no deterg, CHX counter)
COc1ccc2nc(N/C(N)=N/C(=S)Nc3cccc(C)c3)nc(C)c2c1	NS1 function inh inconclusive
O=C(O)c1cccc(Nc2nc(-c3ccccc3)nc3ccccc23)c1	Shiga inhibitor 40, CHX counter 19
CCc1c(C(=O)N/N=C/c2ccsc2)csc1C	Shiga inhibitor active, AmpC inh detg inconclusive, CHX counter 39
CCCN1CCC(=O)N([C@H](CSc2ccc(OC)cc2)CC(C)C)CC1	Shiga inhibitor 71, CHX counter 27
Cc1cccc(-n2c(C)nc3cc(C(=O)N4CCOCC4)ccc32)c1	AmpC inh detg inconclusive, CHX counter 13
CS(=O)(=O)N1N=C(c2cccs2)CC1c1ccc(Cl)o1 (stereo not drawn)	Shiga inhibitor 66, CHX counter 36 (no result: NS1 function inh)
CCN(CC)CCCNC(=O)c1cc(Nc2ccc(OC)cc2)nc2ccccc12	none
Cc1nc(CNC(=O)c2cc(COc3ccc(F)cc3Cl)on2)cs1	none
CC1CCCN(C(=O)Cn2nnc(-c3ccccc3F)n2)C1 (stereo not drawn)	Shiga inhibitor 49, CHX counter 39
COc1cc(/C=C/C(=O)OC(C)C(=O)NC2CCCCC2C)cc(Cl)c1OC (stereo not drawn)	none (no result: Shiga inhibitor, NS1 function inh, CHX counter)
CCCc1cc(C(=O)Nc2nnc(C)s2)cs1	Shiga inhibitor 128, CHX counter 33
Clc1ccc(-c2nnsc2SCc2ccccc2)cc1	Shiga inhibitor 49.4, CHX counter 43.7
CCn1cc2nc(SCc3ccc(F)cc3)n(CCc3ccccc3)c(=O)c2n1	none (no result: Shiga inhibitor, NS1 function inh, AmpC no deterg, CHX counter)
Cc1nnc(NC(=O)c2ccc3ccccc3c2)s1	Shiga inhibitor 74, CHX counter 31
Cc1nc2ccc(NC(=O)NCc3ccco3)cc2s1	Shiga inhibitor 56.1, CHX counter 42.8
CCOC(=O)CSc1nc2ccccc2c(=O)n1Cc1ccco1	AmpC inh detg inconclusive
Cn1c(SCc2ccccc2F)nnc1-c1cnccn1	Shiga inhibitor 110.6, CHX counter 74.8
CC(C)(C)c1cc(-c2ccccc2)no1	none
COc1cc(C2SCCCCCCCCCCSC(c3ccc(O)c(OC)c3)SCCCCCCCCCCS2)ccc1O (stereo not drawn)	none (no result: Shiga inhibitor, AmpC no deterg, AmpC inh detg, CHX counter)
Cc1ccc(C(=O)COc2ncnc3cc(Cl)ccc23)cc1	none
Cn1c(SCC(=O)Nc2ccc3c(c2)OCCO3)nnc1-c1ccncc1	none
Cc1cccc(C)c1OCc1cc(C(=O)N2CCN(C3CCCC3)CC2)no1	Shiga inhibitor 64, CHX counter 35
COc1ccc(C2=NN(C(C#N)c3ccc(OC)cc3)C(c3ccccc3)C2)cc1 (stereo not drawn)	Shiga inhibitor 82.7, CHX counter 32.8
O=C(Nc1ccccc1)c1nnsc1S(=O)c1ccc(Cl)cc1 (stereo not drawn)	AmpC no deterg 14µM, AmpC inh detg inconclusive
CC(Oc1ccc(C(=O)NCCc2ccccc2)cc1)C(=O)O (stereo not drawn)	none
Cc1cc2c(=O)n(Cc3ccco3)c(SCC(=O)N3CCCc4ccccc43)nc2s1	CHX counter 12
COc1ccc(C(=O)Nc2ccccc2)cc1NC(=O)c1ccc([N+](=O)[O-])cc1	AmpC no deterg 18µM
COc1ccc(CC(=O)NNC(=O)c2ccc(Br)o2)cc1	none
CC(=O)NNC(=S)NC(=O)c1ccccc1	none (no result: NS1 function inh)
Cc1ccc(/C=N/n2c(C3CCCCC3)n[nH]c2=S)cc1	none
c1ccc2c(c1)oc1c(NCCN3CCOCC3)ncnc12	NS1 function inh inconclusive
CCCn1nnnc1SCC(=O)N1CCCc2ccccc21	Shiga inhibitor 108.0, CHX counter 47.8
